Measured values as given in the supplement of paper PMC11732987, “Enantioselective OTUD7B fragment discovery through chemoproteomics screening and high-throughput optimisation” (Communications Chemistry, 2025).

Legend:
Experiment in all cases: log2 ratio of Biotin-Ahx-Ub-VS probe labelling (fragment/DMSO); higher = less target engagement (more negative = stronger competition), active = hit call of the paper (q ≤ 0.05, log2 ratio ≤ -1)
Details in all cases: compound concentration: 200 uM; treatment time: 3 h
USP9X = USP9X (UniProt Q93008)
Sequence of USP9X (Q93008 whole entry, the tested form may be a part): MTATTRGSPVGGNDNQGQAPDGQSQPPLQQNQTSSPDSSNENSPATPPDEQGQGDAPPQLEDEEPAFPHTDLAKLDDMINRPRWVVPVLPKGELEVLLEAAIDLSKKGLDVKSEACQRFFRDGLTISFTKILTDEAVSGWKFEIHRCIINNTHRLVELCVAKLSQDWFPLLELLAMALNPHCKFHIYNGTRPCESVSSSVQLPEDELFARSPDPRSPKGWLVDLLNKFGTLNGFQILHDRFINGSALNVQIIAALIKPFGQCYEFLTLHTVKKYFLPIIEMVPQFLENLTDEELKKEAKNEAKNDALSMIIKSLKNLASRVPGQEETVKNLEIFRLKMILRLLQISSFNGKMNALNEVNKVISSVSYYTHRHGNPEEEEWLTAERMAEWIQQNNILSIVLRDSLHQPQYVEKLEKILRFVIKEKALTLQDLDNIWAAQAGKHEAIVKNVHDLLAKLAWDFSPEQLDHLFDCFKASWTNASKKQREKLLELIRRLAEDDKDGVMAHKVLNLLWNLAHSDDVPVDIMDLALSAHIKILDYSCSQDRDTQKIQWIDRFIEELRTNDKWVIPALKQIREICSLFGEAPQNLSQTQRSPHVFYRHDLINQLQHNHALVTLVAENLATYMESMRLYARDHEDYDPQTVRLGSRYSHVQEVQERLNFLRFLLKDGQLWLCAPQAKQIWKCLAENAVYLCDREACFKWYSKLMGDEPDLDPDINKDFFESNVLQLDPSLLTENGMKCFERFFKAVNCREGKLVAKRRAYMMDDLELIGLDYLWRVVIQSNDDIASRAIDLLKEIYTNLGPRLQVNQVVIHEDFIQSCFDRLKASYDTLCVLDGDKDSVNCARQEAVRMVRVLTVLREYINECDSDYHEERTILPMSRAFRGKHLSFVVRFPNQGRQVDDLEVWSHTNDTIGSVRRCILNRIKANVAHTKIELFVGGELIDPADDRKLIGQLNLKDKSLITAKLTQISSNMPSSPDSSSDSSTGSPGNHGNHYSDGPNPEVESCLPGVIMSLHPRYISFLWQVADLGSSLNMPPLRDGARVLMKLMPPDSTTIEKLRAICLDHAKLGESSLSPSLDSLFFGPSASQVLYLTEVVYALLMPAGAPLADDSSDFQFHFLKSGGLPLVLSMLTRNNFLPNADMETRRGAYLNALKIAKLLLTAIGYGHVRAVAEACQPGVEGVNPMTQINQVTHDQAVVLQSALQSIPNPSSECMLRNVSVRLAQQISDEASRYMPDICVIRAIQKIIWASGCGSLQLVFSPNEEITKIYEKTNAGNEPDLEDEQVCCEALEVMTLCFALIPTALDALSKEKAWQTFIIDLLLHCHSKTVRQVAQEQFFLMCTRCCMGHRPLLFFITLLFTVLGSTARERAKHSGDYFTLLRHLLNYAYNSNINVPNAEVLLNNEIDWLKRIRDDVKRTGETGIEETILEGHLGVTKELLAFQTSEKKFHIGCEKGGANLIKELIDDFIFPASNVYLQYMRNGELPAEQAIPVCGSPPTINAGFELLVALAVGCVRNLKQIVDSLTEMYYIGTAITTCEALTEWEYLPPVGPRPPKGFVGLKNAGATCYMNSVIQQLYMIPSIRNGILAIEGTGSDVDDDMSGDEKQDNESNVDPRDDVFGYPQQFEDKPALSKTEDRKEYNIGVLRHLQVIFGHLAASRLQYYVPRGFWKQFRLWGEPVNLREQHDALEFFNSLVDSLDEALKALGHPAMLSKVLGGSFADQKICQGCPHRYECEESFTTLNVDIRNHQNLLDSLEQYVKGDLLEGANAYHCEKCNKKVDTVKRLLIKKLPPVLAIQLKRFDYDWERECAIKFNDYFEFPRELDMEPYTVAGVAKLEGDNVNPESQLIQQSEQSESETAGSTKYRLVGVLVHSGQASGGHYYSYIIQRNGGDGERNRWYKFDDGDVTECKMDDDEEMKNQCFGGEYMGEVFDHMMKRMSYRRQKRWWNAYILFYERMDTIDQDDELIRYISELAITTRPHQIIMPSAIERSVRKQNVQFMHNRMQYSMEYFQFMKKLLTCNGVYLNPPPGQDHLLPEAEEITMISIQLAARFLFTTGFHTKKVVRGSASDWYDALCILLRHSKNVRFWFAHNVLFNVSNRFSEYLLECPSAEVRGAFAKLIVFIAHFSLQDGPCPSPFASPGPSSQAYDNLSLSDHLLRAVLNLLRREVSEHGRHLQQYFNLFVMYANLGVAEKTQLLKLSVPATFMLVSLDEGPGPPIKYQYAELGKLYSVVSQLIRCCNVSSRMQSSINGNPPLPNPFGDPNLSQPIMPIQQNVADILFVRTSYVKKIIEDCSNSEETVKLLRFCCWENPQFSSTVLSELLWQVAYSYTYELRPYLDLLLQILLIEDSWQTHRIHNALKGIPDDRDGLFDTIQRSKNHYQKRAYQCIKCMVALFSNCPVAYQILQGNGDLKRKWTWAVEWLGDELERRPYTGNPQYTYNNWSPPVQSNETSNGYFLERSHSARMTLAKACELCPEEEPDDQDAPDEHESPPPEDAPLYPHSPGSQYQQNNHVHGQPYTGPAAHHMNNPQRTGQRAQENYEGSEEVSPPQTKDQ
Outline: (§1)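 Fragment (200 µM) or vehicle was incubated for 3 h with triplicate HEK293T lysate samples of 495 µg, which were then treated with Biotin-Ahx-Ub-VS at 0.5 µM final for 1 h. Labelled DUBs were enriched on NeutrAvidin, digested with LysC and trypsin, and analysed by diaPASEF LC-MS/MS. Values are average log2 fragment/vehicle ratios from an unpaired t-test on global-median-normalised Spectronaut label-free quantities, using proteins with ≥2 unique peptides.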

UniProt O00487 = target: UniProt O00487
Sequence of UniProt O00487 (O00487 whole entry): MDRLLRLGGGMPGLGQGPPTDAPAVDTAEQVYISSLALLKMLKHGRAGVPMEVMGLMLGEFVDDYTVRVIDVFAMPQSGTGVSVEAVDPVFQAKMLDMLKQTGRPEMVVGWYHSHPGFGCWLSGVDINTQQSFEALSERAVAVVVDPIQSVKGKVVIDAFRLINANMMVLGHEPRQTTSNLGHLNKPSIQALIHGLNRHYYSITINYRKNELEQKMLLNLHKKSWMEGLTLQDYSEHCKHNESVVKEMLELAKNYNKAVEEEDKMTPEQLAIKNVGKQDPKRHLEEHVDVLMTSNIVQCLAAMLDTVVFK
Outline: as §1

UniProt O00507 = target: UniProt O00507
Outline: as §1

UniProt P51784 = target: UniProt P51784
Sequence of UniProt P51784 (P51784 whole entry): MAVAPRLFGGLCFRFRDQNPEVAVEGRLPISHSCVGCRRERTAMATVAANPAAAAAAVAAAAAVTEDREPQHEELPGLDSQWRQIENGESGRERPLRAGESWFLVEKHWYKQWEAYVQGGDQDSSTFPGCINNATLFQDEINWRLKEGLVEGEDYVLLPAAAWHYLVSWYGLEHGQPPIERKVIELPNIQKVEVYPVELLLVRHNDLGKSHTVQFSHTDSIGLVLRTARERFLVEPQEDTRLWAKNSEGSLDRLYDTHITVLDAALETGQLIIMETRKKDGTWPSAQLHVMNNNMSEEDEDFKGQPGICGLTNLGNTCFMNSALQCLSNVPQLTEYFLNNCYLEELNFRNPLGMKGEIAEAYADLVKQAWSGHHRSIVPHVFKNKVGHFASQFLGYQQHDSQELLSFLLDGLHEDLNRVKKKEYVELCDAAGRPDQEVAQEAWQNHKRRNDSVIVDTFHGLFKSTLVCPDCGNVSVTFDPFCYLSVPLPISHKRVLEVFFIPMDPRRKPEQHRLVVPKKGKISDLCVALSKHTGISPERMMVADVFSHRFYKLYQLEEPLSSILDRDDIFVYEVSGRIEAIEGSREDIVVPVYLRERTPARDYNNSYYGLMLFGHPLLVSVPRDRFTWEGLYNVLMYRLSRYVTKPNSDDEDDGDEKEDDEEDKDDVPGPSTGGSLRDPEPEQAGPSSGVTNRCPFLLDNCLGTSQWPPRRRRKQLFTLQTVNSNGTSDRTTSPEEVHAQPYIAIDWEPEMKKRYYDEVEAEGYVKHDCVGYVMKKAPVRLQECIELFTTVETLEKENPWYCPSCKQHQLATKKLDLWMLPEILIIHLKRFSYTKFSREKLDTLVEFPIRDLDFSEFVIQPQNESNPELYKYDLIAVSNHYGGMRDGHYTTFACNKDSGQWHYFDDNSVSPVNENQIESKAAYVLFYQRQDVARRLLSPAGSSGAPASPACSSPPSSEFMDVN
Outline: as §1

UniProt Q5T2D3 = target: T1, UniProt Q5T2D3
T1 sequence (whole entry): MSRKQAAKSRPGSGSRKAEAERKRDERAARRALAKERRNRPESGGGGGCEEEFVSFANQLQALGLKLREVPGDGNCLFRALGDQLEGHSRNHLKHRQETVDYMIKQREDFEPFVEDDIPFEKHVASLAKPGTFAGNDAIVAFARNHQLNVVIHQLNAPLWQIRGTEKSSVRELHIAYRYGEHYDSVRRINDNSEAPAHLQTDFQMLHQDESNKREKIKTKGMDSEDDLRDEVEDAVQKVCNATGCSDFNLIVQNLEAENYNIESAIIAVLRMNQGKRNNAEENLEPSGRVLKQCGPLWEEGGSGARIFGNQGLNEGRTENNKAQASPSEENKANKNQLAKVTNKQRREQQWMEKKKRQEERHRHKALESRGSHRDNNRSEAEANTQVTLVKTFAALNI
Outline: as §1

UniProt Q8TE49 = target: T2, UniProt Q8TE49
T2 sequence (whole entry): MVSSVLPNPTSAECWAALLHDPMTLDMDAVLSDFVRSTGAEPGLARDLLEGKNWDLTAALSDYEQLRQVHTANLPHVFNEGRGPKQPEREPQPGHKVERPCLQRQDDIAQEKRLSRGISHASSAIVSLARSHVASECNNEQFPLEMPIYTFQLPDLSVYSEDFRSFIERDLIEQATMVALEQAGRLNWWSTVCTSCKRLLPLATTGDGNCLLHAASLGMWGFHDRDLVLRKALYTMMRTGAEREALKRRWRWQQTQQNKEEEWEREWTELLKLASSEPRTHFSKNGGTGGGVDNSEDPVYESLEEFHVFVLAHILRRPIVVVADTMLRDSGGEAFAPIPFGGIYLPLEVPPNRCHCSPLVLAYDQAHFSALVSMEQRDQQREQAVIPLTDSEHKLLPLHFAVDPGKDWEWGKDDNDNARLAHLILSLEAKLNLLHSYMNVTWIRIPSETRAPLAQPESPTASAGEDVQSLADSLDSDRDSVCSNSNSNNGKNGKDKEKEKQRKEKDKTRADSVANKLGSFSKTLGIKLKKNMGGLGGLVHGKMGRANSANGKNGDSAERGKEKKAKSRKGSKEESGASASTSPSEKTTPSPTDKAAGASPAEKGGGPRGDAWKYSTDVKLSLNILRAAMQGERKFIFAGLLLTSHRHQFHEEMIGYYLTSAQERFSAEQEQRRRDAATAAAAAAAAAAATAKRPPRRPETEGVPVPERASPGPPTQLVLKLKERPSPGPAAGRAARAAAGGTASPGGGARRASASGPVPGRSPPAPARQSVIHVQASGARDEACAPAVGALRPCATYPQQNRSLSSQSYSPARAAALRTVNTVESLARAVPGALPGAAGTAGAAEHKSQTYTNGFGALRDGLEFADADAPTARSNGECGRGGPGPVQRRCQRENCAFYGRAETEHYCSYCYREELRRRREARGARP
Outline: as §1

UniProt Q9P2H5 = target: T3, UniProt Q9P2H5
T3 sequence (whole entry): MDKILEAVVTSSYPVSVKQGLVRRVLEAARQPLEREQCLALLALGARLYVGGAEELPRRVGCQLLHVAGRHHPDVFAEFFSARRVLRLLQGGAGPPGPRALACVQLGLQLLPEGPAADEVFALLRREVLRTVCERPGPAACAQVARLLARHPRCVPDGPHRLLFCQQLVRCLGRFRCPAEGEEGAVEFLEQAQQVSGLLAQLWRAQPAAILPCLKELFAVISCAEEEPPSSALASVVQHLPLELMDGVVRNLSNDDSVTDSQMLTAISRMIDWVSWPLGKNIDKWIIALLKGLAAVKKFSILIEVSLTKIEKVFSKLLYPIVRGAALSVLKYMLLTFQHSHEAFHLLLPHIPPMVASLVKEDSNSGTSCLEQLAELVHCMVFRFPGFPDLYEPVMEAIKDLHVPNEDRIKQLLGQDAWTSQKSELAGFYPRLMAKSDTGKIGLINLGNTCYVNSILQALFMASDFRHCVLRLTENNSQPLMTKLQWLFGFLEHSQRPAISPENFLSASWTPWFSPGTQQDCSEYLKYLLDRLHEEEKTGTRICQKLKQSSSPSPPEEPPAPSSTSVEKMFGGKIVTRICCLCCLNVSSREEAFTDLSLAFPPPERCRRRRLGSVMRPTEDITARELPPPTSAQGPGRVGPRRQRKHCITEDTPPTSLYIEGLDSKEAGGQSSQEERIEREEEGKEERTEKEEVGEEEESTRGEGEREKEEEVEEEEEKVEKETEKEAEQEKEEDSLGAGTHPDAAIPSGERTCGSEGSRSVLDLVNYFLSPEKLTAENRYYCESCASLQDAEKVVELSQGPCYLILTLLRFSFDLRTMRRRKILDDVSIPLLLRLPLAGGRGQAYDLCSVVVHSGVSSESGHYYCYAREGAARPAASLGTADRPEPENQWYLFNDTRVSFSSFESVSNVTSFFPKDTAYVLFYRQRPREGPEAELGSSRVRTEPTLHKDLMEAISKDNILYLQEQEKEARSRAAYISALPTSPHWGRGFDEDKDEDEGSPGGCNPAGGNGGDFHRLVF
Outline: as §1

UniProt Q9UGI0 = target: T4, UniProt Q9UGI0
T4 sequence (whole entry): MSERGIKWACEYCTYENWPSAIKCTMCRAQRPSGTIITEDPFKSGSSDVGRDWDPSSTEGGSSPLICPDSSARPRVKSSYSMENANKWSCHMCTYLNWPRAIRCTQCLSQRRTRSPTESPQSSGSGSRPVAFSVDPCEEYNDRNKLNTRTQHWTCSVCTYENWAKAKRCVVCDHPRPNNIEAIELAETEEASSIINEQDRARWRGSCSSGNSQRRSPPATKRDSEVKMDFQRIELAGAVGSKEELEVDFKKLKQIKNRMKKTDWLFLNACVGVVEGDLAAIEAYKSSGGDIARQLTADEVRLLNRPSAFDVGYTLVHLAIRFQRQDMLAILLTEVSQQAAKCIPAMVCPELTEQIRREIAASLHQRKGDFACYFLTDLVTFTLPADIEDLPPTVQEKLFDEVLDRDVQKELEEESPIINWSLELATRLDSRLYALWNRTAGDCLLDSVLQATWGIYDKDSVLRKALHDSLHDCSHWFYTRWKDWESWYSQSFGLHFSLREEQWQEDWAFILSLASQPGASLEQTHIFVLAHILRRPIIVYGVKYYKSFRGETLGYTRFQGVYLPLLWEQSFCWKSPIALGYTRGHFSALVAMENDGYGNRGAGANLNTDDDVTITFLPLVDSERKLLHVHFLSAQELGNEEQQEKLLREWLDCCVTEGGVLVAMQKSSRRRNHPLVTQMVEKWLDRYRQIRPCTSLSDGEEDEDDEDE
Outline: as §1

YOD1 = target: T5, YOD1 (UniProt Q5VVQ6)
T5 sequence (whole entry): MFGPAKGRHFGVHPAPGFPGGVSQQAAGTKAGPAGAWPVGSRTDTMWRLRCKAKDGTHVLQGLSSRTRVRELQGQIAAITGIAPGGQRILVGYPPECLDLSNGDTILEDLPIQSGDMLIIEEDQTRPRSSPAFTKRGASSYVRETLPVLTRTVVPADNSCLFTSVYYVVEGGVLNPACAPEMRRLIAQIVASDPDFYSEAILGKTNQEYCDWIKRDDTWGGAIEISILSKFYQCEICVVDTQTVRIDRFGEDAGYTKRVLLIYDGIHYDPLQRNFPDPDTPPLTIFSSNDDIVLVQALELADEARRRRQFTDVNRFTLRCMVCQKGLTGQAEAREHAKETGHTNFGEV
Outline: as §1

Measured: log2 ratio of Biotin-Ahx-Ub-VS probe labelling

Cc1ccc(C)c(Oc2ccc(CNC(=O)CCl)cn2)c1.Cl
inactive: USP9X -0.677 | UniProt O00487 -0.0677 | UniProt O00507 -0.379 | UniProt P51784 -0.367 | UniProt Q5T2D3 -0.187 | UniProt Q8TE49 -0.677 | UniProt Q9P2H5 -0.375 | UniProt Q9UGI0 -0.886 | YOD1 -0.149
